From PubChem BioAssay (Tox21)
“And” between values parts separate entries of the source, which are not always exact repeats. Equal values may be shown once. Records with an inconclusive call do not appear. Where a call stands in place of a potency, no number is given. The source made the active and inactive calls. The call rests on the fitted dose curve; in most records, active means well fitted activation curve with a large enough effect in the signal ratio in the repeat runs, with a control signal flat (not every such curve was filed as active); inconclusive means weak or mixed curves, or effect the other way; inactive means no such curve, though single readings can be large or run the other way; the % refers to the signal ratio.

biological target: Androgen receptor (Homo sapiens) (UniProt P10275); experiment: qHTS assay to identify small molecule agonists of the androgen receptor (AR) signaling pathway (AID 743036); conditions: HEK293 AR-UAS-bla GripTite, beta-lactamase FRET ratio, 16 h; series mostly up to 62.4 µM
Sequence (P10275 whole entry, looked up): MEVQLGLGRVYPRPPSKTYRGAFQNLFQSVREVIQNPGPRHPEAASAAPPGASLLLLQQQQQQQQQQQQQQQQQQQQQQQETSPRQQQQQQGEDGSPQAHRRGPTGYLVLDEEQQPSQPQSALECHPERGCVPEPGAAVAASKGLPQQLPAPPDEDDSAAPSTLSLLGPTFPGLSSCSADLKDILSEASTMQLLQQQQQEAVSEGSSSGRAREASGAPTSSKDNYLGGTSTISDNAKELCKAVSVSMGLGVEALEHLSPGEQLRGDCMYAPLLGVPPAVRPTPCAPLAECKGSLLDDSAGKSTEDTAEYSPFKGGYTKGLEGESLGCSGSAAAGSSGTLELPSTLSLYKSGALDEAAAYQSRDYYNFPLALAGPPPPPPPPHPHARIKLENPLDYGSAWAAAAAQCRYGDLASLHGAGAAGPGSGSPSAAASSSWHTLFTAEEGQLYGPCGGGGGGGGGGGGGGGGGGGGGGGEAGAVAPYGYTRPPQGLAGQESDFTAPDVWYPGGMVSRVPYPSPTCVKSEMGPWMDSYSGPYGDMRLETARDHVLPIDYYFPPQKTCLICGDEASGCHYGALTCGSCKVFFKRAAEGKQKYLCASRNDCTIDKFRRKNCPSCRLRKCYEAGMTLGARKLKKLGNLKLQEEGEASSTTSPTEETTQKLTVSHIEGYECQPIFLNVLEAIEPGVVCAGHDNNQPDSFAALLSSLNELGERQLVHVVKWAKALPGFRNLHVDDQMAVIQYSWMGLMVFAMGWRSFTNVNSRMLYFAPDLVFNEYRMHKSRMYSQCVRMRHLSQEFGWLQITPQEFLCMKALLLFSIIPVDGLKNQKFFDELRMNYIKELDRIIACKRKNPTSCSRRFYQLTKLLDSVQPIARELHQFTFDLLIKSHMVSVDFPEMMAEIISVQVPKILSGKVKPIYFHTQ
Excerpt: U.S. Tox21 Program National Center for Advancing Translational Sciences [NCATS] NIH Chemical Genomics Center [NCGC] U.S. Environmental Protection Agency [EPA] National Institutes of Environmental Health Sciences [NIEHS] National Toxicology Program [NTP] U.S. Food and Drug Administration [FDA] Tox21 Assay Overview: Androgen receptor (AR), a nuclear hormone receptor, plays a critical role in AR-dependent prostate cancer and other androgen related diseases. Endocrine disrupting chemicals (EDCs) and their interactions with steroid hormone receptors like AR may cause disruption of normal endocrine function as well as interfere with metabolic homeostasis, reproduction, developmental and behavioral functions. To identify the compounds that activate AR signaling, GeneBLAzer AR-UAS-bla-GripTite cell line (Invitrogen, Carlsbad, CA, USA) containing a beta-lactamase reporter gene under the control of an Upstream Activator Sequence (UAS) stably integrated into HEK293 cells was used to screen the Tox21 10K compound library.
Tox21 Assay Protocol Summary: AR-bla cells were dispensed at 2,000 cells/6 uL/well of assay medium into black wall/clear-bottom 1536-well plates using a Multidrop Combi (ThermoFisher Scientific, Waltham, MA) dispenser. After the assay plates were incubated at 37C and 5% CO2 for 4 h, 23 nL of compounds dissolved in DMSO, positive controls or DMSO only was transferred to the assay plate by a Pintool station (Kalypsys, San Diego, CA). The plates were incubated at 37C and 5% CO2 for 16 h. Then 1 uL of LiveBLAzerTM B/G FRET substrate was added using a Bioraptr Flying Reagent Dispenser (FRD) workstation (Beckman Coulter, Indianapolis, IN, USA). The plates were incubated at room temperature for 2 h, and fluorescence intensity was measured by an Envision plate reader (PerkinElmer, Shelton, CT).
Potency means the concentration at half of the fitted maximal effect.

Compound | Potency
CN/C(=C\[N+](=O)[O-])NCCSCc1csc(CN(C)C)n1 | inactive
CC(=O)CC(C)(C)O | inactive
OCc1ccccc1 | inactive
CC(C)CC(=O)CC(C)CC(C)C (stereo not drawn) | inactive
COc1ccc(C)cc1N | inactive
OCc1cccc(Oc2ccccc2)c1 | inactive
COc1ccccc1OCC(O)CO (stereo not drawn) | inactive
Cc1ccc([N+](=O)[O-])cc1S(=O)(=O)O | inactive
O=C(O)c1ccc(C(=O)O)c(C(=O)O)c1 | inactive
CC(=O)OCc1ccccc1 | inactive
CC(CCO)CC(C)(C)C (stereo not drawn) | inactive
CCNc1ccccc1 | inactive
COc1cc(OC)c(C(=O)CCCN2CCCC2)c(OC)c1 | inactive
CSc1ccc(Cl)cc1 | inactive
CCCCCC(=O)O | inactive
COC(=O)c1cccnc1 | inactive
C[C@]12CCC(=O)C=C1CC[C@@H]1[C@@H]2[C@@H](O)C[C@@]2(C)[C@H]1CC[C@]2(O)C(=O)CO | 21.3 nM (active) and 27.8 nM (active)
CC(=O)Oc1ccc(C)cc1 | inactive
